Test results taken from PubChem BioAssay AID803 (The Scripps Research Institute Molecular Screening Center, 2007).
Screen size: about 140,000 compounds; about 680 (0.49%) were called active. The entries come from a sample that favours actives as a whole. Unmarked numbers belong to inactive results. No stated cut-off is given here; in the data, active means activation above about 5% (passing the limit was not always enough); inactive means the rest.

biological target: Galanin receptor type 2 (Homo sapiens) (UniProt O43603); assay: GALR2 receptor agonists, primary screen, cell-based (AID 803); settings: GALR2-expressing cells, agonist activation read-out; at 5.6 µM; hits give high values;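 further: 0% = vehicle buffer wells and 100% = reference agonist at full effect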
Sequence (O43603 whole entry, looked up): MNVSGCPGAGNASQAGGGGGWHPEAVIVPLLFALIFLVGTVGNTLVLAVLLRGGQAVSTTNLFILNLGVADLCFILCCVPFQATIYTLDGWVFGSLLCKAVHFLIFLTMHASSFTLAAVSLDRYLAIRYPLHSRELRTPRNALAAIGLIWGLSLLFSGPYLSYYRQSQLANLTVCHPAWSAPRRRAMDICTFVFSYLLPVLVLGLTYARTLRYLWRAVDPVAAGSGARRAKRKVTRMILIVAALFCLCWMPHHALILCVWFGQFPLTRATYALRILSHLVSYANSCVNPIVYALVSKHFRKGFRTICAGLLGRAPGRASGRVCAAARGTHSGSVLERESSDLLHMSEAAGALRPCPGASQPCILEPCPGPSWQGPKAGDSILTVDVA

Row | Compound | activation
1 | Nc1nc(SCC(=O)NNc2c(Cl)cc(Cl)cc2Cl)n[nH]1 | -0.67%
2 | O=C(NC(=S)Nc1ccc(NC(=O)c2cccs2)cc1)c1ccc([N+](=O)[O-])cc1 | 13.8% (active)
3 | COCC(=O)N=Nc1c(O)[nH]c2ccccc12 | -0.5%
4 | CCO/N=C(/C)c1c(O)cc(-c2ccccc2)n(-c2ccccc2)c1=O | 0.26%
5 | COc1ccc(C2CC(c3ccccc3)=NN2C(=O)CSc2nccc(=O)[nH]2)cc1 (centres undefined) | 0.01%
6 | Cc1ccc(C(C)NC(=O)Cn2nc(C)c([N+](=O)[O-])c2C)cc1 (centres undefined) | -0.83%
7 | COc1ccc(/C(N)=N/OC(=O)CCCc2ccccc2)cc1 | -0.21%
8 | COC(=O)C1=CN(C)C=C(C(=O)OC)C1c1ccc(Cl)cc1Cl | 7.44% (active)
9 | CCOc1ccccc1C1C(C(=O)OC)=CN(C)C=C1C(=O)OC | 10.7% (active)
10 | CCCCOc1ccc(C(=O)NCC(=O)OCC(=O)N2CCN(S(=O)(=O)c3ccc(C)cc3C)CC2)cc1 | 7.56% (active)
11 | COCCCNC(=S)NC(=O)c1ccc([N+](=O)[O-])cc1 | -2.33%
12 | CN(c1ccccc1)c1nc(N)c([N+](=O)[O-])c(NCc2ccco2)n1 | 1.08%
13 | CCCCCOc1ccc(CSC2=NCCN2)cc1[N+](=O)[O-] | 0.31%
14 | O=C(N/N=C/c1ccc(O)cc1)/C(=C/c1ccc([N+](=O)[O-])cc1)NC(=O)c1ccccc1 | -1.29%
15 | CCCn1c(=O)c2c(C(F)(F)F)cc(-c3cccs3)nc2n(CCC)c1=O | 6.87% (active)
16 | C=CCn1c(Oc2ccc(C(=O)OC)cc2)nc2c1c(=O)n(C)c(=O)n2C | 16.4% (active)
17 | CCc1ccc(-c2cc(C(=O)NN3CCN(C)CC3)c3ccccc3n2)cc1 | 0.42%
18 | COc1ccc(S(=O)(=O)NC(C)C(=O)Nc2cccc([N+](=O)[O-])c2)cc1 (centres undefined) | -0.92%
19 | COc1ccc(Nc2cc(C)nc(-n3nc(C)cc3C)n2)cc1 | 0.3%
20 | COc1cc(NC(=O)c2cc([N+](=O)[O-])ccc2Br)ccc1NC(=O)c1ccco1 | -2.01%
21 | CCC(=O)Nc1c(S(=O)(=O)c2ccccc2)c2nc3ccccc3nc2n1Cc1ccccc1 | 2.15%
22 | N#Cc1ccccc1NC(=O)c1cccc(COc2ccc(Cl)cc2Cl)c1 | -1.81%
23 | COc1ccc(C(=O)OCC(=O)NC(=O)CCSc2ccccc2)cc1 | -1.93%
24 | O=c1cc(CO)oc(C(Nc2cccc([N+](=O)[O-])c2)c2ccccn2)c1O (centres undefined) | 0.7%

Row | Compound | activation
25 | Cc1cc[n+](-c2[nH]c(=O)sc2/C=N/NC(=O)c2ccccc2[O-])cc1C | 1.06%
26 | C/C(CC(=O)Nc1cccc(F)c1)=N\NC(=O)C(=O)NC1CCCCC1 | -0.33%
27 | CCOc1ccc(Br)cc1CSC(=N)N | -1.41%
28 | O=S(=O)(Nc1ccccn1)c1ccc(Oc2ccccc2)cc1 | -1.45%
29 | CCOc1ccccc1N(CC(=O)Nc1ccccc1C(=O)OC)S(C)(=O)=O | -0.26%
30 | CC(Oc1ccccc1)C(=O)Nc1oc(-c2ccco2)c(-c2ccco2)c1C#N (centres undefined) | -0.85%
31 | Cc1cnc(NC(=O)CSc2nnc(-c3ccc(Cl)cc3Cl)n2N)s1 | -1.9%
32 | Fc1ccc(N2N=C(c3cccs3)CC2c2ccco2)c(F)c1 (centres undefined) | 10.4%
33 | O=C(Nc1ccc(S(=O)(=O)N2CCc3ccccc3C2)cc1)c1ccccc1 | -2.86%
34 | O=C(Nc1ccccc1F)c1ccccc1-c1ccc(C(F)(F)F)cc1 | -0.53%
35 | CCCCN1C(=O)c2ccc(C(=O)Nc3ccc(S(=O)(=O)N(C)C)cc3)cc2C1=O | -1.35%
36 | Cc1cc2c(C)nc(N/N=C/c3ccccc3)nc2o1 | 0.45%
37 | CCc1cc(C(=O)OC)c(NC(=O)CC2Sc3ccc(C(F)(F)F)cc3NC2=O)s1 (centres undefined) | 1.46%
38 | Cc1cccn2c(=O)c3cc(C(=O)N4COCC4(C)C)n(C)c3nc12 | 0.31%
39 | Cc1ccc(C)c(N2CCN(S(=O)(=O)c3ccc4c(c3)oc(=O)n4C)CC2)c1 | -1.17%
40 | O=C(/C=C/c1ccc(Cl)cc1)N1CCN(c2ccccc2[N+](=O)[O-])CC1 | -1.19%
41 | Cc1cccc(C(=O)NC(=S)N2CCN(c3ccc([N+](=O)[O-])cc3)CC2)c1 | 0.09%
42 | CCOc1ccc2nc(SC(CC)C(=O)Nc3cc(C)on3)sc2c1 (centres undefined) | -1.01%
43 | CC(C)(C)c1ccc(C(=O)CSc2ncn[nH]2)cc1 | -1.49%
44 | C/C(CCC(=O)OC[C@H]1O[C@H](C#Cc2ccccc2)C=C[C@@H]1Oc1ccc(C)cc1)=N\OC[C@@H](O)[C@H]1O[C@@H]2OC(C)(C)O[C@@H]2[C@H]1O | -0.18%
45 | CCC(C)NC(=O)c1ccc(N2CCC3(CC2)OCCO3)c([N+](=O)[O-])c1 (centres undefined) | 1.63%
46 | CCCCn1c(O)c(N=NC(=O)Cn2c(C(F)(F)F)nc3ccccc32)c2ccccc21 | -0.64%
47 | Cc1cccc2cc(CN(Cc3cccs3)C(c3nnnn3C3CCCC3)C(C)C)c(=O)[nH]c12 (centres undefined) | -1.34%
48 | CCCCNS(=O)(=O)c1ccc2nc(SCC(=O)Nc3cc(C)cc(C)c3)[nH]c2c1 | -1.87%

Row | Compound | activation
49 | COCCNC(=S)N/N=C/c1c(C)[nH]c2ccccc12 | -0.61%
50 | CC(=O)N(Cc1cccs1)C1CCOC(C)(C)C1 (centres undefined) | 36.2% (active)
51 | O=C(COC(=O)Cn1cnc2ccccc2c1=O)NCC12CC3CC(CC(C3)C1)C2 | -1.72%
52 | NNC(=O)c1ccc(Cl)cc1Cl | 0.25%
53 | COC(=O)c1cc2nc(-c3ccccc3)cc(C(F)(F)F)n2n1 | -0.55%
54 | O=c1oc2cc(O)ccc2cc1-c1ccc(F)cc1 | 14.9% (active)
55 | CCOc1cc(NC(=O)c2cnccn2)c(OCC)cc1NC(=O)c1ccc(C)cc1 | 22.8% (active)
56 | C=CCN(CC=C)S(=O)(=O)c1ccc(C(=O)Nc2nc3c(s2)CCc2ccccc2-3)cc1 | 9.18% (active)
57 | COc1cc(SC#N)ccc1N=Cc1c(C)[nH]n(-c2ccc(C)cc2)c1=O | 17.6% (active)
58 | C=CCn1c(N)c(C(=O)OCC(C)C)c2nc3ccccc3nc21 | -3.82%
59 | CCCCOc1ccc(C(=O)NCc2ccncc2)cc1 | -0.14%
60 | Cc1ccc(CCC(=O)Nc2ncc(Cc3cc(Cl)ccc3Cl)s2)o1 | 8.73% (active)
61 | COc1cc(/C=N/n2c(C)n[nH]c2=S)ccc1OCc1ccccc1 | 1.11%
62 | COC(=O)CNC(=O)c1ccccc1[N+](=O)[O-] | -2.69%
63 | COc1ccc(C(=O)Cn2nnc(-c3ccc(N4CCOCC4)cc3)n2)cc1OC | -0.59%
64 | CCOc1ccc(C(O)Cn2c(=N)n(CCN3CCCCC3)c3ccccc32)cc1 (centres undefined) | 25.8% (active)
65 | CSc1nc(C)cc(SC(C(C)=O)C(=O)Nc2ccccc2)n1 (centres undefined) | -0.36%
66 | CCOC(=O)CSc1nc2sc3c(c2c(=O)[nH]1)CC(C)(C)OC3 | -2.5%
67 | O=C(CCc1ccc(S(=O)(=O)N2CCOCC2)cc1)NN=C1CCCCCCC1 | -0.53%
68 | Cc1cc(-c2cccs2)nc(-n2cccc2)n1 | -2.57%
69 | COc1ccccc1C1CC(=O)n2c(nc(-c3ccccc3)c2-c2ccccc2)S1 (centres undefined) | -1.18%
70 | CCC(C)NC(=O)c1c(N)n(/N=C/c2cccs2)c2nc3ccccc3nc12 (centres undefined) | -0.44%
71 | COc1ccc(NC(=S)SC)cc1OC | -0.23%
72 | O=S(=O)(O)c1nc2ccccc2n1Cc1ccc(Cl)cc1 | -2.3%

Row | Compound | activation
73 | CSc1ccc(/C=C/C(=O)NC23CC4CC(CC(C4)C2)C3)cc1 | -1.84%
74 | CC(C)(C)SCCNC(=O)c1cccc([N+](=O)[O-])c1 | -0.73%
75 | N#Cc1c(NC(=O)c2ccc(N3CCOCC3)c([N+](=O)[O-])c2)sc2c1CCCC2 | -1.06%
76 | C=C(C)c1cccc(C(C)(C)NC(=O)NC2CCCC2)c1 | -1.16%
77 | C=CCOc1nc2c(c(=O)n(C)c(=O)n2C)n1Cc1ccc(Cl)cc1Cl | 1.61%
78 | COc1cc(NC(=S)NNC(=O)CC(C)C)c(OC)cc1Cl | -0.97%
79 | COc1ccc(Cl)cc1C(=O)NCc1cn(C)nc1C | -0.07%
80 | Cc1ccccc1C(CC(=O)c1cccs1)C(C#N)C#N (centres undefined) | -0.23%
81 | O=C(Oc1ccccc1Cl)c1ccc(N2CCOCC2)c([N+](=O)[O-])c1 | -1.48%
82 | CSc1nc(-c2ccccc2)nc(C(Cl)Cl)n1 | 8.01% (active)
83 | CC1(C)CC(=O)C=C(NCCCN2CCCC2=O)C1 | -3.74%
84 | Cn1c(=N)n(CC(O)c2ccccc2)c2ccccc21 (centres undefined) | -3.54%
85 | CCOC(=O)Cc1csc(NC(=O)C(C)(C)C)n1 | 6.79% (active)
86 | Cc1ccc(-c2cn3cc([N+](=O)[O-])ccc3n2)cc1 | -1.19%
87 | CC(=O)c1ccc(NC(=O)Nc2ccc([N+](=O)[O-])cc2C)cc1 | -1.71%
88 | CCOc1ccc(Br)cc1S(=O)(=O)Nc1ccc(C(=O)OC(C)C(=O)N(C)c2ccccc2)cc1 (centres undefined) | -0.52%
89 | CCN(CC)c1nc(-c2ccccc2)cc(C(F)(F)F)c1C#N | 14.6% (active)
90 | O=C(Cc1cccs1)Nc1nnc(SCc2ccc(F)cc2)s1 | 1.11%
91 | O=C1CC(NNc2ccccc2)C(=O)N1c1cccc(Cl)c1 (centres undefined) | -2.24%
92 | COc1ccc(Nc2nc(N)nc(CSC(=S)N3CCC(C)CC3)n2)cc1 | 0.01%
93 | N#Cc1c(N)n(CCOC(=O)c2ccc(Cl)cc2)c2nc3ccccc3nc12 | 7.76% (active)
94 | Cc1ccc(-c2cc(C(=O)NCc3cn(C)nc3C)c3cc(Br)ccc3n2)cc1 | 5.13% (active)
